Measured values taken from PubChem BioAssay AID488896 (Broad Institute, 2010).
About 3,100 (0.97%) of roughly 320,000 compounds were called active.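 How the source made its calls: active means mean replicate inhibition of at least 70% and a set share of replicates each scoring 70 or more; inconclusive means meets just one of the two criteria; inactive means fails both criteria.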 Only a selection was taken, and actives are over-represented in it overall.

Each molecule was assayed against Scavenger receptor class B member 1 (Mus musculus) (UniProt Q61009) (assay: inhibitors of SR-BI mediated HDL lipid uptake, primary screen, ldlA[mSR-BI] cells, fluorescence, single point (AID 488896;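 further: 0% = median of neutral control wells and 100% = median of positive control wells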)). Details: ldlA[mSR-BI] CHO cells, DiI-HDL uptake fluorescence, 3 h; at 12.5 µM; hits give high values.
Chain of Scavenger receptor class B member 1 (Mus musculus) (Q61009 whole entry, looked up): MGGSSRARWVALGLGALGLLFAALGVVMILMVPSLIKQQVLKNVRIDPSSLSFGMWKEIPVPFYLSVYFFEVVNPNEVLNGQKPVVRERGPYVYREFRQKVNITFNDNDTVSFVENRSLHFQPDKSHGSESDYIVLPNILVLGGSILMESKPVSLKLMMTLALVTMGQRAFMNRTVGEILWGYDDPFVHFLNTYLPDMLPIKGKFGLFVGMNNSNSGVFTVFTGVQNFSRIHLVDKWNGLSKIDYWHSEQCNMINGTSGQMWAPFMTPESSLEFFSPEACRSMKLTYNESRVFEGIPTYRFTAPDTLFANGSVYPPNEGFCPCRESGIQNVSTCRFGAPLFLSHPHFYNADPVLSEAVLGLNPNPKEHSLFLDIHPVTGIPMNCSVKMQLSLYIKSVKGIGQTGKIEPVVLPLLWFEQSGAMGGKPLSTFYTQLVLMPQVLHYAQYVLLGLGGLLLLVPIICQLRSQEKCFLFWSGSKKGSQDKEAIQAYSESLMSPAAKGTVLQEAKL

Row | SMILES | inhibition
1 | NC(=O)C1(Nc2ccccc2Cl)CCCC1 | -5.33% (inactive)
2 | CC1(C)Cc2cccc(OCC(N)=O)c2O1 | 10.8% (inactive)
3 | COc1cccc(C(=O)Nc2ccc(N3CCN(C(=O)c4ccco4)CC3)cc2)c1 | 36.3% (inactive)
4 | COc1ccc(/C=C2/C(=O)N(c3ccccc3)N=C2C)c(OC)c1 | 30.7% (inactive)
5 | CN(C(=O)c1cccc(NC(=O)Cc2cccc(NC(=O)C3CCCN(C(=O)C4CC4)C3)c2)c1)C1CCC1 (stereo not given) | 31.6% (inactive)
6 | CCCCCC(=O)NC(=S)NNC(=O)c1ccc([N+](=O)[O-])cc1 | 11.5% (inactive)
7 | COc1ccc(C(=O)NC(=S)Nc2ccccc2N2CCN(S(C)(=O)=O)CC2)cc1OC | 74.4% (active)
8 | OCC1(CO)CC2(C1)CC(CO)(CO)C2 | -21.2% (inactive)
9 | COc1cccc(CC(=NO)c2cccc(OC)c2)c1 | 2.96% (inactive)
10 | COC(=O)CCc1sc(Nc2ccc(Br)cc2)nc1-c1ccc(OC)cc1 | 87.4% (active)
11 | COc1cc(NC(=O)c2ccc3c(c2)OCO3)ccc1NC(=O)c1cccs1 | 58.8% (inactive)
12 | CCN1C(=O)/C(=C\N2CCN(c3cccc(Cl)c3)CC2)SC1=S | 8.1% (inactive)
13 | CC(=O)Nc1ccc(NC(=O)COc2ccccc2C(=O)Nc2cccc(Cl)c2Cl)cc1 | 63.3% (inactive)
14 | COc1ccc(-n2c(SCC(=O)NCc3cccs3)nnc2-c2ccoc2C)cc1 | -3.66% (inactive)
15 | CN(C)c1ccc(/C=N/Nc2cc(N3CCOCC3)nc(N3CCOCC3)n2)cc1 | 78.8% (active)
16 | COc1cc(/C=C/CNC[C@H]2O[C@@H](n3cnc(C(N)=O)n3)[C@H](O)[C@@H]2O)ccc1O | -8.12% (inactive)
17 | CCC1([N+](=O)[O-])COC(c2ccc(C(C)C)cc2)OC1 (stereo not given) | -13.9% (inactive)
18 | COc1ccc(-c2nn(-c3ccccc3)cc2C(=O)Nc2nccs2)cc1OC | 74.4% (active)
19 | CCCCCCC(=O)Nc1nc(C)c(-c2csc(Nc3cc(Cl)ccc3OC)n2)s1 | 97.4% (active)
20 | Cc1ccccc1OCC(=O)Nc1ccc2c(c1)ncn2C | 9.34% (inactive)
21 | CN1CCN(c2ccc(S(=O)(=O)Nc3ccccc3)cc2[N+](=O)[O-])CC1 | -5.63% (inactive)
22 | COc1cc(C(=O)NNC(=O)c2ccc(S(=O)(=O)N3CCCCC3)cc2)cc(OC)c1OC | -0.571% (inactive)
23 | COc1ccc2nc(NC(=O)c3ccc(Br)s3)sc2c1 | 55.7% (inactive)

Row | SMILES | inhibition
24 | COC1=NC2=NCCN2C(OC)=N1 | -7.98% (inactive)
25 | CN(C(=O)c1ccc(NC(=O)Cc2cccc(NC(=O)C3CCN(C(=O)c4ccccc4)CC3)c2)cc1)C1CC1 | 15% (inactive)
26 | Cc1cc(NC(=O)c2cc3ccccc3o2)no1 | -18.7% (inactive)
27 | COc1ccc(-c2ccc3c(c2)C2CC3CCN2CCC#N)cc1 (stereo not given) | 33.2% (inactive)
28 | CCCC(O)(c1ccccc1)C(c1ccccc1)c1ccccn1 (stereo not given) | 11.7% (inactive)
29 | CC(C=Cc1ccccc1)=NNS(=O)(=O)c1ccc([N+](=O)[O-])cc1 | -6.47% (inactive)
30 | CN(C)C(CNC(=O)c1cc2ccccc2o1)c1ccccc1 (stereo not given) | 6.69% (inactive)
31 | COc1ccc(S(=O)(=O)N2CCc3ccccc32)cc1C(=O)Nc1cc(S(C)(=O)=O)ccc1Cl | 27.5% (inactive)
32 | COc1ccc(OC)c(Cc2cnc3nc(N)nc(N)c3c2C)c1 | 25.9% (inactive)
33 | CCCN(C(=O)COC(=O)CNS(=O)(=O)c1ccc(NC(C)=O)cc1)C1CCS(=O)(=O)C1 (stereo not given) | -1.04% (inactive)
34 | CCOc1ccc2nc(NC(=O)c3cc([N+](=O)[O-])ccc3N3CCOCC3)sc2c1 | 78.1% (active)
35 | COc1cc2c(cc1OC)C(Cc1cc(OC)c(OC)cc1[N+](=O)[O-])=NCC2 | -13% (inactive)
36 | c1ccc(CNc2ncnc3[nH]ncc23)cc1 | -13.5% (inactive)
37 | COc1cccc(C(=O)Nc2nc3ccc(S(C)(=O)=O)cc3s2)c1 | 70.8% (active)
38 | CC12CCCCC1=CC(=O)CC2 (stereo not given) | -0.111% (inactive)
39 | CC(C)CN(C(=O)COC(=O)c1ccc2ccccc2c1)c1c(N)n(Cc2ccccc2)c(=O)[nH]c1=O | 27.1% (inactive)
40 | COc1ccccc1/C=N/Nc1nc(C)c(C(C)=O)s1 | 24.4% (inactive)
41 | N#CC(Cc1cc2ccccc2n1S(=O)(=O)c1ccccc1)OCc1ccccc1 (stereo not given) | 4.98% (inactive)
42 | CCOc1cc2ccccc2cc1C(=O)Nc1ccccn1 | 58.6% (inactive)
43 | Cc1ccc2occ(/C=N/NC(=O)c3ccccc3C)c(=O)c2c1 | -16.4% (inactive)
44 | CSCCC(NS(=O)(=O)c1ccc(C)cc1)C(=O)N(C)CC(=O)Nc1ccccc1Br (stereo not given) | 16.3% (inactive)
45 | CN(C(=O)c1cccc(NC(=O)Cc2ccc(NC(=O)C3CCCN(C(=O)C4CCCC4)C3)cc2)c1)C1CCC1 (stereo not given) | 86.9% (active)
46 | Oc1cccc(/C=N/Nc2ccc(Cl)nn2)c1O | 10.6% (inactive)

Row | SMILES | inhibition
47 | c1ccc(-c2nnc(N3CCOCC3)c3ccccc23)cc1 | 27.8% (inactive)
48 | CCC(=O)Nc1sc(C(=O)Nc2ccccc2)c(C)c1C(=O)OC | 68.4% (inactive)
49 | COc1ccc(-c2sc3ccc(OC)cc3c2C#Cc2ccccn2)cc1 | 56.6% (inactive)
50 | COc1ccc2c(c1)C(c1cccs1)=NNC(c1cccnc1)=N2 | -13.8% (inactive)
51 | CCOc1cc(NS(=O)(=O)c2ccc(OC)cc2)c(OCC)cc1NC(C)=O | -2.12% (inactive)
52 | Cc1ccc(Cn2c(C)c3cnn(CC(=O)NCCN4CCOCC4)c(=O)c3c2C)cc1 | 22.1% (inactive)
53 | O=C(O)c1ccc(Cn2cnc3c(=S)nc[nH]c32)cc1 | -20.4% (inactive)
54 | CC(C)(C)S(=O)(=O)N1Cc2cc(CO)cc(CCO)c2[C@H]1CCO | 2.47% (inactive)
55 | COc1ccc(NC(=O)c2cccc(NC(=O)c3ccco3)c2)c(OC)c1 | 75.7% (active)
56 | Cc1cc(C(=O)CSc2nc(N)cc(=O)[nH]2)c(C)n1CCc1ccc(Cl)cc1 | 83.8% (active)
57 | O=C(O)c1ccc(S(=O)(=O)c2ccccc2)s1 | -1.03% (inactive)
58 | COc1ccccc1NC(=O)N(O)C1(C#N)CCCCC1 | 2.4% (inactive)
59 | CC1(C)Cc2cccc(OCC(=O)NCc3ccccc3)c2O1 | 3.02% (inactive)
60 | O=C(N/N=C/c1ccc(OCC2COCCO2)cc1)c1ccc(Br)cc1 (stereo not given) | 74.1% (active)
61 | NC(=O)C1(N2CCCC2)CCN(Cc2ccccc2)CC1 | -9.32% (inactive)
62 | O=c1ccn([C@@H]2O[C@H](CNS(=O)(=O)c3cc4ccccc4s3)[C@@H](O)[C@H]2O)c(=O)[nH]1 | -11% (inactive)
63 | O=[N+]([O-])c1ccc(NS(=O)(=O)c2ccccc2)c(Cl)c1 | -84.4% (inactive)
64 | O=C(OCCOc1ccccc1Cl)c1cc(S(=O)(=O)N2CCCCC2)ccc1N1CCOCC1 | -9.43% (inactive)
65 | Cc1cc2c(cc1C)NC1(C[C@H]3CCC(=O)N4CC[C@@H](C1)[C@@H]34)C(=NC(C)(C)CC(C)(C)C)N2 (stereo not given in full) | -27.8% (inactive)
66 | Cc1ccc(C(=O)O)cc1NC(=O)c1ccc(Cn2nc(C)c(Cl)c2C)o1 | 4.04% (inactive)
67 | Cc1ccc(/C=N/NC(=O)C2=NNC(c3ccccc3)(c3ccccc3)C2)c(O)c1 | 106% (active)
68 | CCC(C(=O)OCC(=O)Nc1c(Cl)cc(Cl)cc1Cl)c1ccccc1 (stereo not given) | -13.8% (inactive)
69 | COCCOC(=O)c1[nH]c2c(c1C)C(=O)CC(c1ccc(OC)cc1)C2 (stereo not given) | 41.6% (inactive)

Row | SMILES | inhibition
70 | O=C(NNC(=O)c1ccccc1O)c1ccccc1O | 124% (active)
71 | CC(C)Cn1cnc2c(SCc3ccc(Cl)cc3)nc(N)nc21 | 7.71% (inactive)
72 | CC(=NNC(=O)c1ccncc1)c1ccc(Cl)c(Cl)c1 | 6.02% (inactive)
73 | COc1ccccc1NC(=O)c1ccc(C)s1 | 18% (inactive)
74 | CCOC(=O)/C(=N\Nc1ccccc1[N+](=O)[O-])c1csc(Nc2ccccc2)n1 | 106% (active)
75 | CCC(C)C(=O)Nc1ccccc1N1CCN(c2ccc(F)cc2)CC1 (stereo not given) | 36.3% (inactive)
76 | N=C1c2ccccc2-c2ccccc21 | -9.24% (inactive)
77 | O=C(NCc1ccccc1)c1cccc(NC(=O)C2CCCCC2)c1 | 0.488% (inactive)
78 | COc1ccc(Cn2cc(CN3CCS(=O)(=O)N(Cc4ccc(-c5cccc(Cl)c5)cc4)C(C)C3=O)nn2)cc1 (stereo not given) | 34.7% (inactive)
79 | O=C(NC1=CC(=O)c2ccccc2C1=O)c1ccccc1 | 2.35% (inactive)
80 | COc1ccc(OC)c(-c2csc(NC(=O)COC(=O)C3CC3)n2)c1 | 29.7% (inactive)
81 | C#CCOCCOCCOCCNc1nc(N2CCN(C(=O)Cn3cc(CCO)nn3)CC2)nc(N2CCN(C(=O)[C@H](CCCCN)n3cc(CCCC)nn3)CC2)n1 | -18.7% (inactive)
82 | COc1ccccc1C(=O)Nc1ccc(NC(=O)c2ccco2)c(C)c1 | 44.6% (inactive)
83 | Cc1cc(C(=O)CSc2nc(N)cc(=O)[nH]2)c(C)n1Cc1ccco1 | -21.5% (inactive)
84 | CC(C)CC(=O)N1CCN(Cc2ccccc2Br)CC1 | 82.7% (active)
85 | CC(=O)Nc1ccc(C(=O)Nc2cc(S(=O)(=O)N3CCOCC3)ccc2N2CCOCC2)cc1 | -8.12% (inactive)
86 | CCn1c(-c2cc(OC)ccc2OC)csc1=Nc1c(C)n(C)n(-c2ccccc2)c1=O | -4.8% (inactive)
87 | COc1ccc(C(CNC(=O)c2cccc(S(=O)(=O)Nc3ccc(Br)cc3)c2)N(C)C)cc1 (stereo not given) | -24.3% (inactive)
88 | O=C(N/N=C/c1cc(Cl)cc([N+](=O)[O-])c1O)C(O)(c1ccccc1)c1ccccc1 | 77.8% (active)
89 | COc1cccc(C(=O)Nc2ccc(N3CCCC3)cc2)c1 | 80.4% (active)
90 | COc1cccc(/C=N/Nc2cc(C)nc(-c3ccccc3O)n2)c1O | 84.7% (active)
